# Measurements published in article PMC7862700, “An all-to-all approach to the identification of sequence-specific readers for epigenetic DNA modifications on cytosine”.
# Experiments:
# Assay in all cases: DAPPL (digital affinity profiling via proximity ligation, sequencing); 10 mM Tris-HCl pH 7.5, 50 mM NaCl, 1 mM DTT, 4% glycerol, room temperature, 30 min; GST-TFs on glutathione beads, 16-mer random dsDNA library, 0.1% formaldehyde crosslink after washing; high values mean tight binding
# Conditions in all cases: protein: recombinant; tags: N-terminal GST; dsDNA, one strand shown
# ELK4 = target: T1, ELK4 (Homo sapiens, UniProt P28324-2 1-405)
# T1 sequence: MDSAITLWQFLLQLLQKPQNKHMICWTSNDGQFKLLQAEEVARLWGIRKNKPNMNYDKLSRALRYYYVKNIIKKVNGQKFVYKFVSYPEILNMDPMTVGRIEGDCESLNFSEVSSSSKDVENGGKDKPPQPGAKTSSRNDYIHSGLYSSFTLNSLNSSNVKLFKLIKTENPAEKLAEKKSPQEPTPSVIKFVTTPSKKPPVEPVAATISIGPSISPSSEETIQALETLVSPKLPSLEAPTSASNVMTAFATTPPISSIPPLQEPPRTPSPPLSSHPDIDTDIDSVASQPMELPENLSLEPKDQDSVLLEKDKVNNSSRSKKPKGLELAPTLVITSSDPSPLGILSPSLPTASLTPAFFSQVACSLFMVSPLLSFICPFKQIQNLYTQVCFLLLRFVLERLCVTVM
# Summary of the method: (§1)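 GST fusions of human transcription factors were expressed in yeast and captured with glutathione beads. Once given DNA barcodes and pooled alongside a tag-only sample, they were incubated for 30 min at room temperature with 200 nmole of a random double-stranded 16-mer DNA library in Tris/NaCl/DTT/glycerol buffer, then washed, crosslinked (0.1% formaldehyde), proximity-ligated, PCR-amplified and sequenced on an Illumina NextSeq500. The binding signal of each hexamer is its read frequency for a factor divided by its frequency for the tag-only sample.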
# ETV7 = target: T2, ETV7 (Homo sapiens, UniProt Q9Y603 1-341)
# T2 sequence: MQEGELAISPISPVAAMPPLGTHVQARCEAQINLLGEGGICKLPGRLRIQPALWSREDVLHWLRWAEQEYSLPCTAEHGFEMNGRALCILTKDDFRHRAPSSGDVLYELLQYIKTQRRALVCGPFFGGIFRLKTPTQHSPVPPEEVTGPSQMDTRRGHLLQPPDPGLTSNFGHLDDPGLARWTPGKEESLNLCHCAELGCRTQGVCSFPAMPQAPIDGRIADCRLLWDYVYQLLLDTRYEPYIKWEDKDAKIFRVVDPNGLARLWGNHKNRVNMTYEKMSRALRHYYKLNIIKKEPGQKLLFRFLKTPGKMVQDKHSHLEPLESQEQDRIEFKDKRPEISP
# Summary of the method: as §1
# ELF5 = target: T3, ELF5 (Homo sapiens, UniProt Q9UKW6-2 1-255)
# T3 sequence: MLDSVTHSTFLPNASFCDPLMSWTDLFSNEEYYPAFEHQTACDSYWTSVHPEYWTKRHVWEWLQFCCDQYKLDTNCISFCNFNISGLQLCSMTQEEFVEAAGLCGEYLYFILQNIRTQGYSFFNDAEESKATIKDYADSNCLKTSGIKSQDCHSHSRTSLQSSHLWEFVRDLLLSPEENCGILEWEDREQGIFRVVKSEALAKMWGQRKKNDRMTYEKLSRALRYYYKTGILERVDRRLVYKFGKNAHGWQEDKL
# Summary of the method: as §1
# CRX = CRX (Homo sapiens, UniProt O43186 1-299)
# Summary of the method: as §1
# ELF3 = target: T4, ELF3 (Homo sapiens, UniProt P78545 1-371)
# T4 sequence: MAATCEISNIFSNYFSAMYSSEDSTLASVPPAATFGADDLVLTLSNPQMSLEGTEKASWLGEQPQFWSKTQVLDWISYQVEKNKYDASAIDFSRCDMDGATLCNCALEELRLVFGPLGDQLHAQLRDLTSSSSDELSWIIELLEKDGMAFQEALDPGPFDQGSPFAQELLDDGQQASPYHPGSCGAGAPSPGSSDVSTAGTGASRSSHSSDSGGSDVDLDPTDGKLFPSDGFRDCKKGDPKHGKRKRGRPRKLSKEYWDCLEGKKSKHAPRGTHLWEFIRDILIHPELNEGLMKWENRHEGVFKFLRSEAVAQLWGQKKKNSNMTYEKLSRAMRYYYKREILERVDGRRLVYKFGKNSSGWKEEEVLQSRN
# Summary of the method: as §1
# ETV2 = target: T5, ETV2 (Homo sapiens, UniProt O00321 1-342)
# T5 sequence: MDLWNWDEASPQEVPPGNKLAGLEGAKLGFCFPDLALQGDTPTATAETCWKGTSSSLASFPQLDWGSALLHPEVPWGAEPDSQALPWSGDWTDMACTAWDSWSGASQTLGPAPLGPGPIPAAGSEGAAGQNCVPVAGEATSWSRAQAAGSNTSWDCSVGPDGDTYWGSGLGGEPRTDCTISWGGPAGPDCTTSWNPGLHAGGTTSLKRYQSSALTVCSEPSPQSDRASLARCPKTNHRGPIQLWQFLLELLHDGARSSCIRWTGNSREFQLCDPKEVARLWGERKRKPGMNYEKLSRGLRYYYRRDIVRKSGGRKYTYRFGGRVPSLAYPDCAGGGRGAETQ
# Summary of the method: as §1
# Sequence of CRX (O43186 whole entry): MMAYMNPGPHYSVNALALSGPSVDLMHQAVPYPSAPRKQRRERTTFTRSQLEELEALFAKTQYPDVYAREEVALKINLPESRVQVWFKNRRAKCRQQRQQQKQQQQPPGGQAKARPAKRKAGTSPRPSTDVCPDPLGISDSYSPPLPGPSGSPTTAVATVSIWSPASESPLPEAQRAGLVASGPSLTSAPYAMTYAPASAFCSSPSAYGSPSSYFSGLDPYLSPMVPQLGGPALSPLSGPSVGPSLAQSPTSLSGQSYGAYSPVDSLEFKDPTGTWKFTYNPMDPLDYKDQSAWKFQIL
Sequence,binding signal (ELK4),binding signal (ETV7),binding signal (ELF5),binding signal (CRX),binding signal (ELF3),binding signal (ETV2)
ACGTTG,"1.12 fold enrichment (6-mer frequency, TF over GST control)","1.1 fold enrichment (6-mer frequency, TF over GST control)","1.02 fold enrichment (6-mer frequency, TF over GST control)",,,
GTCTAC,"1 fold enrichment (6-mer frequency, TF over GST control)",,"1.08 fold enrichment (6-mer frequency, TF over GST control)",,,
TTGGTC,"1.15 fold enrichment (6-mer frequency, TF over GST control)","1.18 fold enrichment (6-mer frequency, TF over GST control)","1.04 fold enrichment (6-mer frequency, TF over GST control)",,,
AAGGGT,"1.15 fold enrichment (6-mer frequency, TF over GST control)","1.1 fold enrichment (6-mer frequency, TF over GST control)","1.04 fold enrichment (6-mer frequency, TF over GST control)",,,
GTTGAT,"1.17 fold enrichment (6-mer frequency, TF over GST control)",,"1.05 fold enrichment (6-mer frequency, TF over GST control)","1.1 fold enrichment (6-mer frequency, TF over GST control)",,
GGCTCG,"1.11 fold enrichment (6-mer frequency, TF over GST control)",,,,"1 fold enrichment (6-mer frequency, TF over GST control)",
TACGGT,"1.02 fold enrichment (6-mer frequency, TF over GST control)","1.08 fold enrichment (6-mer frequency, TF over GST control)","1.04 fold enrichment (6-mer frequency, TF over GST control)","1.03 fold enrichment (6-mer frequency, TF over GST control)","1.11 fold enrichment (6-mer frequency, TF over GST control)","1.07 fold enrichment (6-mer frequency, TF over GST control)"
CAGCTA,"1.16 fold enrichment (6-mer frequency, TF over GST control)","1.13 fold enrichment (6-mer frequency, TF over GST control)",,"1.05 fold enrichment (6-mer frequency, TF over GST control)","1.1 fold enrichment (6-mer frequency, TF over GST control)",
GTGTCC,,"1.22 fold enrichment (6-mer frequency, TF over GST control)","1.1 fold enrichment (6-mer frequency, TF over GST control)",,"1.22 fold enrichment (6-mer frequency, TF over GST control)","1.19 fold enrichment (6-mer frequency, TF over GST control)"
AGGAAC,,,"1.28 fold enrichment (6-mer frequency, TF over GST control)",,"1.04 fold enrichment (6-mer frequency, TF over GST control)","1.15 fold enrichment (6-mer frequency, TF over GST control)"
GTACGC,,"1.09 fold enrichment (6-mer frequency, TF over GST control)","1.06 fold enrichment (6-mer frequency, TF over GST control)",,"1.17 fold enrichment (6-mer frequency, TF over GST control)",
CGCGAC,"1.14 fold enrichment (6-mer frequency, TF over GST control)",,,,"1.05 fold enrichment (6-mer frequency, TF over GST control)","1.34 fold enrichment (6-mer frequency, TF over GST control)"
CGGAAC,,,"1.3 fold enrichment (6-mer frequency, TF over GST control)",,"1.11 fold enrichment (6-mer frequency, TF over GST control)","1.14 fold enrichment (6-mer frequency, TF over GST control)"
TGTGGT,"1.03 fold enrichment (6-mer frequency, TF over GST control)","1.11 fold enrichment (6-mer frequency, TF over GST control)","1.03 fold enrichment (6-mer frequency, TF over GST control)",,"1.2 fold enrichment (6-mer frequency, TF over GST control)","1.07 fold enrichment (6-mer frequency, TF over GST control)"
ATACCG,"1.04 fold enrichment (6-mer frequency, TF over GST control)","1.04 fold enrichment (6-mer frequency, TF over GST control)","1.13 fold enrichment (6-mer frequency, TF over GST control)",,"1.2 fold enrichment (6-mer frequency, TF over GST control)","1.07 fold enrichment (6-mer frequency, TF over GST control)"
GGACTC,"1.04 fold enrichment (6-mer frequency, TF over GST control)",,,,,"1.01 fold enrichment (6-mer frequency, TF over GST control)"
ACGGCA,,,"1.03 fold enrichment (6-mer frequency, TF over GST control)",,"1.1 fold enrichment (6-mer frequency, TF over GST control)",
TCGCTG,"1.15 fold enrichment (6-mer frequency, TF over GST control)","1.06 fold enrichment (6-mer frequency, TF over GST control)",,,"1.12 fold enrichment (6-mer frequency, TF over GST control)",
TAACCG,,"1.02 fold enrichment (6-mer frequency, TF over GST control)","1.05 fold enrichment (6-mer frequency, TF over GST control)","1.1 fold enrichment (6-mer frequency, TF over GST control)","1.04 fold enrichment (6-mer frequency, TF over GST control)","1.2 fold enrichment (6-mer frequency, TF over GST control)"
AGTATG,,"1.12 fold enrichment (6-mer frequency, TF over GST control)","1.06 fold enrichment (6-mer frequency, TF over GST control)",,"1.08 fold enrichment (6-mer frequency, TF over GST control)",
AACTGA,,"1.05 fold enrichment (6-mer frequency, TF over GST control)","1.01 fold enrichment (6-mer frequency, TF over GST control)",,"1.12 fold enrichment (6-mer frequency, TF over GST control)","1.07 fold enrichment (6-mer frequency, TF over GST control)"
ACGATG,,"1.2 fold enrichment (6-mer frequency, TF over GST control)","1.01 fold enrichment (6-mer frequency, TF over GST control)",,"1.17 fold enrichment (6-mer frequency, TF over GST control)","1.14 fold enrichment (6-mer frequency, TF over GST control)"
GGAAGA,,"1.13 fold enrichment (6-mer frequency, TF over GST control)","1.58 fold enrichment (6-mer frequency, TF over GST control)",,"1.19 fold enrichment (6-mer frequency, TF over GST control)","1.09 fold enrichment (6-mer frequency, TF over GST control)"
CGTCGC,,"1.23 fold enrichment (6-mer frequency, TF over GST control)","1.19 fold enrichment (6-mer frequency, TF over GST control)",,"1.1 fold enrichment (6-mer frequency, TF over GST control)","1.2 fold enrichment (6-mer frequency, TF over GST control)"
GTTACG,"1.03 fold enrichment (6-mer frequency, TF over GST control)","1.02 fold enrichment (6-mer frequency, TF over GST control)",,,,"1.22 fold enrichment (6-mer frequency, TF over GST control)"
GGCCCC,"1.02 fold enrichment (6-mer frequency, TF over GST control)",,,,"1.02 fold enrichment (6-mer frequency, TF over GST control)","1.13 fold enrichment (6-mer frequency, TF over GST control)"
CACGGA,"1.05 fold enrichment (6-mer frequency, TF over GST control)",,"1.29 fold enrichment (6-mer frequency, TF over GST control)",,"1.09 fold enrichment (6-mer frequency, TF over GST control)",
TCGTCA,,,,,,"1.02 fold enrichment (6-mer frequency, TF over GST control)"
GCTGCG,,"1.19 fold enrichment (6-mer frequency, TF over GST control)","1.04 fold enrichment (6-mer frequency, TF over GST control)",,"1.03 fold enrichment (6-mer frequency, TF over GST control)",
ATAAGG,,,"1.25 fold enrichment (6-mer frequency, TF over GST control)","1.28 fold enrichment (6-mer frequency, TF over GST control)","1.1 fold enrichment (6-mer frequency, TF over GST control)","1.02 fold enrichment (6-mer frequency, TF over GST control)"
